The subject of assay [1] is Plasmodium falciparum Sir2 (PF13_0152, Sir2A). Nature of the assay: Plasmodium falciparum Sir2A binding compounds – biochemical, small-molecule microarray, 635 nm fluorescence, primary screen (AID 1098).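 Further: score merges spot fluorescence intensity with its signal-to-noise ratio.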 The conditions noted are these: fluorescence 635 nm, higher = more signal.
A short description of assay [2]: probe aDKK1 binding to arrayed compounds – biochemical, biotinylated probe, 635/667 nm fluorescence, primary screen (AID 1099).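 Further: score merges 667nm spot fluorescence with signal to noise across triplicate slides; reference of the scale not given here.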 The settings on record: small-molecule microarray, higher = more signal.
Assay [3] is described as follows: probe aCHRDL2 binding to arrayed compounds – biochemical, biotinylated probe, 635/667 nm fluorescence, primary screen (AID 1100). The settings on record: small-molecule microarray, higher = more signal.
A short description of assay [4]: change in splice reporter luminescence, either direction, cell-based, HEK293, spliceosome inhibition project, primary screen (AID 1101).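 Further: HEK293 cells carrying a splicing-competent luciferase reporter gene; test concentration not given here.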 The settings on record: HEK293 splicing luciferase reporter, 24 h, higher = more signal, called active from +8 up or from −8 down.
Assay [5] has as its target Fibroblast growth factor 10 (Homo sapiens) (UniProt O15520). Briefly: compounds binding fibroblast growth factor 10 – biochemical, small-molecule microarray, 635 nm fluorescence, primary screen (AID 1102). The settings on record: FGF10 binding, fluorescence 635 nm, higher = more signal.
The subject of assay [6] is glycogen synthase kinase-3 (GSK3A per assay name; protocol says GSK3B). Nature of the assay: compounds binding glycogen synthase kinase-3 – biochemical, small-molecule microarray, 635 nm fluorescence, GSK3A, primary screen (AID 1103). Further: the record names both GSK3A and GSK3B. The conditions noted are these: fluorescence 635 nm, higher = more signal.
Assay [7] concerns the target Epidermal growth factor receptor (Homo sapiens) (UniProt P00533). Briefly: compounds binding epidermal growth factor receptor – biochemical, small-molecule microarray, 635 nm fluorescence, primary screen (AID 1104).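 Further: score merges 667 nm emission intensity with spot signal to noise over triplicate slides.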 The conditions noted are these: EGFR binding, higher = more signal.
Assay [8] has as its target Follistatin-related protein 3 (Homo sapiens) (UniProt O95633). Briefly: compounds binding follistatin-related protein 3 – biochemical, small-molecule microarray, 635 nm fluorescence, primary screen (AID 1105).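 Further: score merges emission near 667 nm and signal to noise per printed spot across three slides.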 The conditions noted are these: FSTL3 binding, higher = more signal.
Assay [9] addresses Dickkopf-related protein 1 (Homo sapiens) (UniProt O94907). Briefly: small molecules binding DKK1 protein – biochemical, small-molecule microarray, 635 nm fluorescence scan, primary screen (AID 1106).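 Further: score merges emission near 667 nm with signal to noise over three replicate slides.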 The settings on record: higher = more signal.
In assay [10] the test system is Inhibin beta A chain (activin A). Nature of the assay: small molecules binding activin A – biochemical, small-molecule microarray, 635 nm fluorescence scan, primary screen (AID 1107).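 Further: mouse activin A protein probed at 4.33 µg/mL on printed slides; score merges bound-protein fluorescence near 667 nm with spot signal-to-noise.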 The settings on record: INHBA, higher = more signal.

Active and inactive are the calls of the source.

Follistatin-related protein 3 (Homo sapiens), sequence (O95633 whole entry, looked up): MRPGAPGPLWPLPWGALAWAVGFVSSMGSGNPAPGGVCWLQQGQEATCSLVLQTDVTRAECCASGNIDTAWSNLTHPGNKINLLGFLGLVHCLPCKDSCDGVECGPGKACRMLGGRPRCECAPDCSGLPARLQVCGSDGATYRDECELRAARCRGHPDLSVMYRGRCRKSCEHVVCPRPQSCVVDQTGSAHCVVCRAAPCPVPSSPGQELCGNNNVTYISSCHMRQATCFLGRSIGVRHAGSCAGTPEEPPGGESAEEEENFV
Epidermal growth factor receptor (Homo sapiens), sequence (P00533 whole entry, looked up): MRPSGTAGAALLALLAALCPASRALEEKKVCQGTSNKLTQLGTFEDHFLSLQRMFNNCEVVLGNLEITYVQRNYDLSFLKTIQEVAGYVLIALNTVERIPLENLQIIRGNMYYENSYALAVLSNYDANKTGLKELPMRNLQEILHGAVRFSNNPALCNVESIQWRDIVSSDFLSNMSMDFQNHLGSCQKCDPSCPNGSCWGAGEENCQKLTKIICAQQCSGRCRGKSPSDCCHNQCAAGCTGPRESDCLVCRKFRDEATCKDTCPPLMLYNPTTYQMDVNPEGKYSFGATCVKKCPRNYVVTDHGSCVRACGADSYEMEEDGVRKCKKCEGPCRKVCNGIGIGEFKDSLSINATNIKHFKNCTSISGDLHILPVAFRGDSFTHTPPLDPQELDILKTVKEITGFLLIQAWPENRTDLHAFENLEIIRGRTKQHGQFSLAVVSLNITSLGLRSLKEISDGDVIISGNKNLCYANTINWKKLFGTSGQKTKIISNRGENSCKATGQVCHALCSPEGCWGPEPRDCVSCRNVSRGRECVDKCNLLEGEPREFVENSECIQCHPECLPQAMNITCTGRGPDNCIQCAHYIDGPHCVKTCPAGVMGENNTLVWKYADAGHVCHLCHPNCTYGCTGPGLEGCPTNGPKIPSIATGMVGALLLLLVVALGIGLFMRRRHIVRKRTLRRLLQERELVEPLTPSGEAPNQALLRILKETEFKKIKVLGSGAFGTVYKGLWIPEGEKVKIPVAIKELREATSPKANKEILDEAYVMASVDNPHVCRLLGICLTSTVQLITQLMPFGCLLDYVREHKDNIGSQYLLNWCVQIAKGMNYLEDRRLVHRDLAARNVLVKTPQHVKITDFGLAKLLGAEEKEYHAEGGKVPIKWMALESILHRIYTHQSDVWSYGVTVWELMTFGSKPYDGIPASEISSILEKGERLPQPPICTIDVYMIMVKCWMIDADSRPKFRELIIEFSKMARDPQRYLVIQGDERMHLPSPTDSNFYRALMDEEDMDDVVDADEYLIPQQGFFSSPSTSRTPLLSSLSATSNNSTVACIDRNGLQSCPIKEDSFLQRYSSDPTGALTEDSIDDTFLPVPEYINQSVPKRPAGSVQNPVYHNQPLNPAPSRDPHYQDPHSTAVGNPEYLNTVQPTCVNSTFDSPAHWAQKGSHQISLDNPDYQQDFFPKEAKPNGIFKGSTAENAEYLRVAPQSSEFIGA
Fibroblast growth factor 10 (Homo sapiens), sequence (O15520 whole entry, looked up): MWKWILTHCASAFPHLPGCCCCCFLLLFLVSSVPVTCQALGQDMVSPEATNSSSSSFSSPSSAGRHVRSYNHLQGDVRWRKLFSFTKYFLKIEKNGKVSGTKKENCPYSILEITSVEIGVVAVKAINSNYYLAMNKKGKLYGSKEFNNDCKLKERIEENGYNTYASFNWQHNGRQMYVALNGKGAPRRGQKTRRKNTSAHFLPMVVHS
Dickkopf-related protein 1 (Homo sapiens), sequence (O94907 whole entry, looked up): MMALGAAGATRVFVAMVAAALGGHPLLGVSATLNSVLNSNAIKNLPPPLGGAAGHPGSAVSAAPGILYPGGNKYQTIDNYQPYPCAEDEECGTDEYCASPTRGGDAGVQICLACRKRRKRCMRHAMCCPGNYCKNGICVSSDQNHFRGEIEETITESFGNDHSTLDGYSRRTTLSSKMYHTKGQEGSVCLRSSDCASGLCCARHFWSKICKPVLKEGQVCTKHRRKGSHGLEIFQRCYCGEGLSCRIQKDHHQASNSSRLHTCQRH

Consider `COc1ccc([C@H]2C[C@H]3C(Br)=C[C@@H]2C(=O)[C@]32CO2)cc1`, for which the composite z-score is 0.0371 in [1]; -0.308 in assay [2]; -0.193 in [3]; -0.105 in [5]; -0.515 in assay [6]; 0.427 in [7]. For the same compound, the composite z-score in assay [8] worked out at 0.202; in assay [9] it was 1.03; in assay [10], 1.52. Moreover, the z-score in [4] is -0.613 (inactive).
As for `COc1ccc(CCNC(=O)[C@@]2(C)c3ccccc3C(=O)N(Cc3cc(F)cc(C(F)(F)F)c3)[C@H]2c2ccc(CO)cc2)cc1`, the composite z-score was 1.59 in assay [1]; 0.362 in assay [2]; 0.875 in assay [3]; 0.512 in [5]; -0.596 in assay [6]; -0.244 in assay [7]. In addition, the composite z-score in assay [8] is -0.972; in assay [9] it was -0.434; in [10], -0.0094. The z-score in assay [4] is -1.23 (inactive).
Consider `CCOC(=O)C[C@H]1[C@H](OC(=O)Cc2ccc3c(c2)OCO3)[C@@H](NC(=O)c2ccc(-c3ccccc3)cc2)c2cc(OCCCO)ccc2N1C(=O)c1ccc2ccccc2n1`, for which the composite z-score was -0.0119 in assay [1]; -0.319 in [2]; -0.486 in assay [3]; 0.556 in assay [5]; 0.28 in assay [6]; 0.468 in assay [7]. Besides, the composite z-score in [8] was 0.321; in assay [9], 0.434; in assay [10], -0.0169. In assay [4], the z-score is -2.82 (inactive).
Regarding `COCC(=C=CC[C@@H](O)c1ccccc1OCCO)C[C@@H](O)c1cc(Cl)cc(Cl)c1O`, the composite z-score in assay [1] was 0.781; in assay [2], -0.174; in [3], -0.607; in [5], 1.23; in assay [6], 1.28; in [7] it was 0.334. Moreover, the results for the composite z-score in [8], in [9] and in [10] were 1.23, 0.317 and 0.495, respectively. Further, in assay [4], the z-score is -0.458 (inactive).
For `CN1C(=O)[C@]2(Cc3ccccc3)N=C(c3ccc(OCCCO)cc3)O[C@@H]2c2ccccc21`, the composite z-score stood at 1.19 in assay [1]; 0.566 in assay [2]; 0.913 in assay [3]; 1.33 in assay [5]; 1.28 in [6]; 0.367 in assay [7]. The results for the composite z-score in assay [8], in [9] and in [10] were 0.459, 0.505 and 1.14, respectively. In addition, the z-score in assay [4] was -1.18 (inactive).
In the case of `CC(C)c1ccc(NN2C(C(O)C(c3ccccc3)c3ccccc3)C=CC3C(=O)N(c4ccccc4)C(=O)C32)cc1` (stereo not given), the composite z-score in assay [1] is 1.08; in assay [2] it was 0.517; in [3], 0.344; in assay [5], 1.31; in assay [6] it was 1.26; in assay [7] it was 0.438. Further, the composite z-score came to 1.06 in assay [8], 0.238 in assay [9] and 0.203 in assay [10]. Moreover, the z-score in [4] was 0.304 (inactive).
`C=CCN1C(=O)[C@@]2(O[C@@H](CCO)[C@H]([Si](C)(C)c3ccc(OC)cc3)[C@H]2C)c2cc(NC(=O)c3ccc(OC)cc3)ccc21`: the composite z-score is 0.45 in [1]; -0.138 in assay [2]; -0.46 in assay [3]; 1.09 in assay [5]; 0.587 in assay [6]; 0.424 in assay [7]. Moreover, the composite z-score in assay [8] is 0.722; in assay [9], 0.532; in assay [10], 1.32. Further, the z-score in assay [4] was -0.491 (inactive).
Consider `COC(=O)[C@@]1(Cc2ccccc2)[C@H]2c3cc(C(=O)N4CCCC4)n(Cc4cccc5ccccc45)c3C[C@H]2CN1C(=O)c1ccccc1`, for which the composite z-score in [1] is 0.473; in [2] it was 2.15; in [3] it was 1.44; in assay [5] it was 0.664; in [6] it was -0.348; in assay [7] it was 0.0512. Further, the composite z-score in assay [8] is 0.272; in [9], -0.922; in assay [10], 1.07. For the same compound, in assay [4], the z-score was -1.33 (inactive).
For `CC[C@@H]1C=C(C(=O)O)[C@H](c2ccco2)N1S(=O)(=O)c1ccc(C)cc1`, the composite z-score in [1] is 1.37; in assay [2], -0.0292; in assay [3], 0.333; in [5] it was 0.0314; in assay [6], 0.175; in [7], -0.832. In addition, the composite z-score is 0.291 in assay [8], 0.128 in assay [9] and 1.23 in assay [10]. Moreover, the z-score in [4] is 0.447 (inactive).
On to `[N-]=[N+]=Nc1ccccc1C[C@]1(C(=O)NCC(O)CO)N=C(c2ccc(OCCCO)cc2)O[C@H]1c1ccccc1N=[N+]=[N-]` (stereo not given in full), for which the composite z-score in assay [1] is 0.535; in assay [2] it was 0.963; in assay [3], 0.704; in [5], -0.255; in assay [6], -0.517; in [7], -0.363. Further, the composite z-score in assay [8] is -0.736; in assay [9], -1.12; in [10], 1.01. In assay [4], the z-score is -1.19 (inactive).
Take `CN(C)C(=O)[C@@]1(Cc2ccccc2CN=[N+]=[N-])N=C(c2ccc(OCCCO)cc2)O[C@H]1c1ccccc1`: the composite z-score in [1] was 1.67; in assay [2], -0.274; in assay [3] it was 1.01; in assay [5] it was 1.21; in assay [6], 0.585; in assay [7], -0.333. In addition, the composite z-score in assay [8] was -0.283; in assay [9], -0.766; in assay [10] it was 0.823. In addition, the z-score in assay [4] is 0.249 (inactive).
In the case of `O=C1NC(=O)C2C1C=CC(C(O)C(c1ccccc1)c1ccccc1)N2Nc1ccc(Cl)cc1Cl` (stereo not given), the composite z-score in [1] is 0.496; in assay [2] it was 0.824; in [3] it was 1.11; in assay [5], 0.554; in assay [6] it was 0.0932; in assay [7], -0.261. Also, the composite z-score was 0.908 in assay [8], -0.737 in [9] and 0.974 in assay [10]. Moreover, in [4], the z-score was 1.44 (inactive).
`O=C1O[C@@H](c2ccccc2)[C@@H](c2ccccc2)N2[C@@H](c3ccc(OCCO)cc3)[C@]3(C(=O)Nc4ccccc43)[C@@H](C(=O)NC[C@H](O)c3ccccc3)[C@H]12`: the composite z-score in assay [1] amounted to 1.17; in [2], 0.189; in assay [3], 0.2; in assay [5], 0.55; in assay [6], 0.445; in [7] it was 0.566. For the same compound, the composite z-score in [8] came out at 0.33; in assay [9], 0.334; in [10] it was 0.632. Also, the z-score in [4] is -0.203 (inactive).
As for `CC(C)(C)OC(=O)CC[C@]1(C(=O)NCC(O)CO)COC(c2ccc(OCCCO)cc2)=N1` (stereo not given in full), the composite z-score in [1] is 0.304; in [2], 0.747; in assay [3], 0.788; in [5], 0.145; in assay [6], 0.435; in assay [7] it was -0.172. The composite z-score is -0.952 in assay [8], -1.01 in assay [9] and 0.173 in assay [10]. In assay [4], the z-score was 0.646 (inactive).

(Values after PubChem BioAssay.)
